From PubChem BioAssay (NCATS)
Records with an inconclusive call do not appear. Activity calls are given as the source filed them. Calls come from the whole dose curve; as a rule, active = well fitted curve in the direction sought with a large enough effect; inconclusive = small, poorly fitted or top-dose-only effect, or another doubt; inactive = no such curve, though single readings can be large; an effect the other way counts as inactive or inconclusive.

target: phosphoglycerate mutase (Leishmania major) (UniProt Q4Q090); assay: qHTS Validation Assay to Find Inhibitors of Phosphoglycerate Mutase (AID 504548); details: biochemical enzyme activity; Potency: inhibition qHTS; series mostly up to 57.5 µM; activity change, negative = inhibition: at the top concentration;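 note: end-point luminescence from Kinase-GloPlus after the PGAM reaction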
Sequence (Q4Q090 1-553): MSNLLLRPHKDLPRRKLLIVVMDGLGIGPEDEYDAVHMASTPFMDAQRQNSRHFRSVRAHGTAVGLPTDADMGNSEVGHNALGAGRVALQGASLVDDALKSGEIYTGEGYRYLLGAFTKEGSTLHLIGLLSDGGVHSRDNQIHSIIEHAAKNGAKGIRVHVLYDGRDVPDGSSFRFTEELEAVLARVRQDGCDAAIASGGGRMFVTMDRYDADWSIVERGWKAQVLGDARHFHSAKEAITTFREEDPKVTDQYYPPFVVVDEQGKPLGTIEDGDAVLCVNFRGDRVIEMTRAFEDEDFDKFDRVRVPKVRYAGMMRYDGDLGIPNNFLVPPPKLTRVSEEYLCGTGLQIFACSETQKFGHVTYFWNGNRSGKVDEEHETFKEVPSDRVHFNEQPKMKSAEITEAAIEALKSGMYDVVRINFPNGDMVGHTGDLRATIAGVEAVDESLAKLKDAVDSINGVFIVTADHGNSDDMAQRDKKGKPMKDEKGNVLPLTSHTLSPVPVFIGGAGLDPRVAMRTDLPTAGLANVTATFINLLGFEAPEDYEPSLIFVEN
In short: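 L. major PGAM (1.25nM final) was added to substrate buffer and pinned compound, incubated 45 minutes at room temperature, then Kinase-GloPlus added; luminescence read after 10 minutes. Buffer: 100 mM TEA pH 7.6, 5 mM MgCl2, 0.01% Tween-20.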
% is set by controls: 0 for no effect and ±100 for the full control effect.

| Structure (SMILES) | activity change, negative = inhibition | Potency |
| --- | --- | --- |
| CC(C)ON([C@@H](C(=O)NO)C(C)C)S(=O)(=O)c1ccc(-c2ccccc2)cc1 | -0.903% (inactive) | – |
| O=c1[nH]c2cc(Cl)c(Cl)cc2[nH]c1=O | 2.12% (inactive) | – |
| CN1CCc2cccc3c2C1Cc1ccc(O)c(O)c1-3 (stereo unspecified) | -4.09% (inactive) | – |
| CC(=O)N[C@H](C(=O)O)C(C)(C)SN=O | -4.65% (inactive) | – |
| Cc1ccc(C(=O)O[C@H](C(=O)O)[C@@H](OC(=O)c2ccc(C)cc2)C(=O)O)cc1 (tested in a mixture with another compound) | 10.8% (inactive) | – |
| CN(C)c1ccc(/C=C2\C(=O)Nc3ccccc32)cc1 | -13.2% (inactive) | – |
| Cn1ncc(S(=O)(=O)Cc2ccccc2)c(Br)c1=O | -3.65% (inactive) | – |
| CCNC(=O)[C@H]1O[C@@H](n2cnc3c(N)nc(NCCc4ccc(CCC(=O)O)cc4)nc32)[C@H](O)[C@@H]1O | 2.12% (inactive) | – |
| O=Nc1ccc2oc(=O)ccc2c1 | 5.72% (inactive) | – |
| O=C(O)CC[C@@H](C(=O)O)N1C(=O)c2ccccc2C1=O | 10.9% (inactive) | – |
| C=C[C@@H]1CN2CC[C@@H]1C[C@H]2[C@H](O)c1ccnc2ccc(OC)cc12 | 8.07% (inactive) | – |
| CCN1/C(=C/C(C)=O)Sc2ccc(OC)cc21 | -5.12% (inactive) | – |
| N=c1ccn2c(n1)O[C@H]1[C@H](O)[C@@H](CO)O[C@H]12 | -1.77% (inactive) | – |
| CC[C@@H](C)[C@H]1O[C@]2(CC[C@H]1C)C[C@@H]1C[C@@H](CC=C(C)[C@@H](O[C@H]3C[C@H](OC)[C@@H](O[C@H]4C[C@H](OC)[C@@H](O)[C@H](C)O4)[C@H](C)O3)[C@@H](C)C=CC=C3CO[C@@H]4[C@H](O)C(C)=C[C@@H](C(=O)O1)[C@]34O)O2 | -1.53% (inactive) | – |
| CNC(=O)[C@H]1O[C@@H](n2cnc3c(NCc4ccc(N)cc4)ncnc32)[C@H](O)[C@@H]1O | 11.9% (inactive) | – |
| Oc1ccc(C2CNCc3sccc32)cc1O (stereo unspecified) | 3.77% (inactive) | – |
| COc1ccc2c(c1)CCC1C2CC[C@@]2(C)C1CC[C@@H]2NCCCCCCN1C(=O)CCC1=O (stereo partly specified) | -2.46% (inactive) | – |
| OC[C@H]1O[C@@H](n2cnc3c(NC4CCCC4)ncnc32)[C@H](O)[C@@H]1O | 10.2% (inactive) | – |

| Structure (SMILES) | activity change, negative = inhibition | Potency |
| --- | --- | --- |
| NS(=O)(=O)C#Cc1ccccc1 | 7.59% (inactive) | – |
| OCC1O[C@H]([S-])[C@H](O)[C@@H](O)[C@@H]1O.[Au+] (stereo partly specified) | -4.34% (inactive) | – |
| C=C[C@H]1CN2CC[C@@H]1C[C@@H]2[C@@H](O)c1ccnc2ccc(OC)cc12 | 13.2% (inactive) | – |
| Nc1nc(Cl)nc2c1ncn2[C@@H]1O[C@H](COP(=O)(O)OP(=O)(O)OP(=O)(O)O)[C@@H](O)[C@H]1O | -2.66% (inactive) | – |
| CCCCCCCCCCCCCCCC(=O)OC(CC(=O)O)C[N+](C)(C)C (stereo unspecified) | 8.7% (inactive) | – |
| CC(C)(C)c1ccc(S(=O)(=O)/C=C/C#N)cc1 | -4.44% (inactive) | – |
| C[N+]1(C)C2CC(OC(=O)[C@H](CO)c3ccccc3)CC1C1OC12 (stereo partly specified) | – | inactive |
| S=C(S)OC1CC2CC1C1CCCC21 (stereo unspecified) | -5.81% (inactive) | – |
| CC(=O)/C=C1\C(=O)N(C)c2ccccc21 | 9% (inactive) | – |
| COc1cc(OC)c(/C=C2/C(=O)Nc3ccccc32)c(OC)c1 | 16.8% (inactive) | – |
| Nc1nc(Cl)nc2c1ncn2[C@@H]1O[C@H](CO)[C@@H](O)[C@H]1O | -5.74% (inactive) | – |
| CN(C)c1nc(N)c(C(=O)N=C(N)N)nc1Cl | -5.34% (inactive) | – |
| c1ccc(-c2ccccn2)nc1 | 10.4% (inactive) | – |
| CN1CCc2cc(O)c(O)cc2C(c2ccccc2)C1 (stereo unspecified) | -4.11% (inactive) | – |
| CCCCN1CCC(n2c(=O)[nH]c3ccccc32)CC1 | -4.88% (inactive) | – |
| CCCCCCCCCCCCCCCCCCNC(=O)OCC(COP(=O)([O-])OCC[n+]1ccsc1)OC (stereo unspecified) | 0.586% (inactive) | – |
| CN1[C@@H](CC(=O)c2ccccc2)CCC[C@H]1C[C@H](O)c1ccccc1 | -8.48% (inactive) | – |
| CCCCCCCCCCCCCCCC(=O)NCC(COP(=O)([O-])OCC[N+](C)(C)C)OCC (stereo unspecified) | 5.23% (inactive) | – |

target: Ubiquitin carboxyl-terminal hydrolase 1 (Homo sapiens) (UniProt O94782); assay: Inhibitors of USP1/UAF1: Pilot qHTS (AID 504865); details: purified USP1/UAF1, Ub-rhodamine cleavage fluorescence; series mostly up to 114 µM; activity change, negative = inhibition: at the top concentration; note: nearly all actives have a fitted effect of over 35% in size; note: potency is the fitted concentration of half-maximal effect;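 for activity change, negative = inhibition: rhodamine fluorescence freed from ubiquitin-rhodamine substrate followed over time; top concentration of the series differs between compounds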
Sequence (O94782 whole entry, looked up): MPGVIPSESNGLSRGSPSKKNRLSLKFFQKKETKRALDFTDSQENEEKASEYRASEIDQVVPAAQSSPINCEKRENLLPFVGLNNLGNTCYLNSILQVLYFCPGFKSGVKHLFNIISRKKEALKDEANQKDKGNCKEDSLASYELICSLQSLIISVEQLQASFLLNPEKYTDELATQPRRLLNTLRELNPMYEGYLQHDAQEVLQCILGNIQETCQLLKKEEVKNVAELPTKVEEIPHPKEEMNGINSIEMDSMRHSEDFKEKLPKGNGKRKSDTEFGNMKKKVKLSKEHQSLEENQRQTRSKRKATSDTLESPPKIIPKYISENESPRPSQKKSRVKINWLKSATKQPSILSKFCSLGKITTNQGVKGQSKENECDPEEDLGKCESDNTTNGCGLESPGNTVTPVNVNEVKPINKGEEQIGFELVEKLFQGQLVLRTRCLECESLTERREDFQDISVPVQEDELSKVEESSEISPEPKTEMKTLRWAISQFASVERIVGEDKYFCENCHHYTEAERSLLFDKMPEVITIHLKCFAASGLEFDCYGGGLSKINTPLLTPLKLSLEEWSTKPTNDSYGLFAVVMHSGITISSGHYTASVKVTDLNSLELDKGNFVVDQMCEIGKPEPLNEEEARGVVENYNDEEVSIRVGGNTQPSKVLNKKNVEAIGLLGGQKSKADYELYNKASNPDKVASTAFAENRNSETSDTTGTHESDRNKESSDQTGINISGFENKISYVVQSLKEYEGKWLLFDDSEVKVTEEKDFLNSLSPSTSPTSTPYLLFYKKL
In short: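 1nM USP1/UAF1 + cpd, 15 min RT; start w/ Ub-Rho 150nM final; kinetic FL 480/540 nm, 6 reads q60 s. Buffer 50mM HEPES pH 7.8, 0.5mM EDTA, 1mM TCEP, 0.01% Tween-20, 0.1 mg/ml BSA.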

| Structure (SMILES) | Potency | activity change, negative = inhibition |
| --- | --- | --- |
| O=c1[nH]c2cc(Cl)c(Cl)cc2[nH]c1=O | inactive | – |
| CN1CCc2cccc3c2C1Cc1ccc(O)c(O)c1-3 (stereo unspecified) | inactive | – |
| CC(=O)N[C@H](C(=O)O)C(C)(C)SN=O | – | -12.3% (inactive) |
| Cc1ccc(C(=O)O[C@H](C(=O)O)[C@@H](OC(=O)c2ccc(C)cc2)C(=O)O)cc1 (tested in a mixture with another compound) | – | -2.82% (inactive) |
| CN(C)c1ccc(/C=C2\C(=O)Nc3ccccc32)cc1 | – | -6.21% (inactive) |
| Cn1ncc(S(=O)(=O)Cc2ccccc2)c(Br)c1=O | 12.6 µM (active) | – |
| CCNC(=O)[C@H]1O[C@@H](n2cnc3c(N)nc(NCCc4ccc(CCC(=O)O)cc4)nc32)[C@H](O)[C@@H]1O | – | 5% (inactive) |
| O=C(O)CC[C@@H](C(=O)O)N1C(=O)c2ccccc2C1=O | – | -8.76% (inactive) |
| CCN1/C(=C/C(C)=O)Sc2ccc(OC)cc21 | – | -5.27% (inactive) |
| N=c1ccn2c(n1)O[C@H]1[C@H](O)[C@@H](CO)O[C@H]12 | inactive | – |
| CNC(=O)[C@H]1O[C@@H](n2cnc3c(NCc4ccc(N)cc4)ncnc32)[C@H](O)[C@@H]1O | – | -8.03% (inactive) |
| Oc1ccc(C2CNCc3sccc32)cc1O (stereo unspecified) | – | -9.4% (inactive) |
| COc1ccc2c(c1)CCC1C2CC[C@@]2(C)C1CC[C@@H]2NCCCCCCN1C(=O)CCC1=O (stereo partly specified) | – | 0.939% (inactive) |
| OC[C@H]1O[C@@H](n2cnc3c(NC4CCCC4)ncnc32)[C@H](O)[C@@H]1O | – | -4.42% (inactive) |
| NS(=O)(=O)C#Cc1ccccc1 | – | 0.371% (inactive) |
| OCC1O[C@H]([S-])[C@H](O)[C@@H](O)[C@@H]1O.[Au+] (stereo partly specified) | – | 2.35% (inactive) |
| Nc1nc(Cl)nc2c1ncn2[C@@H]1O[C@H](COP(=O)(O)OP(=O)(O)OP(=O)(O)O)[C@@H](O)[C@H]1O | – | -13.3% (inactive) |
| CCCCCCCCCCCCCCCC(=O)OC(CC(=O)O)C[N+](C)(C)C (stereo unspecified) | 50.1 µM (active) | – |
| CC(C)(C)c1ccc(S(=O)(=O)/C=C/C#N)cc1 | – | -3.85% (inactive) |
| C[N+]1(C)C2CC(OC(=O)[C@H](CO)c3ccccc3)CC1C1OC12 (stereo partly specified) | inactive | – |
| S=C(S)OC1CC2CC1C1CCCC21 (stereo unspecified) | – | -8.03% (inactive) |
| CC(=O)/C=C1\C(=O)N(C)c2ccccc21 | – | -10.4% (inactive) |
| COc1cc(OC)c(/C=C2/C(=O)Nc3ccccc32)c(OC)c1 | – | -7.14% (inactive) |
| Nc1nc(Cl)nc2c1ncn2[C@@H]1O[C@H](CO)[C@@H](O)[C@H]1O | inactive | – |
| CN(C)c1nc(N)c(C(=O)N=C(N)N)nc1Cl | – | 0.72% (inactive) |
| c1ccc(-c2ccccn2)nc1 | – | -11.3% (inactive) |
| CN1CCc2cc(O)c(O)cc2C(c2ccccc2)C1 (stereo unspecified) | – | -3.62% (inactive) |
| CCCCN1CCC(n2c(=O)[nH]c3ccccc32)CC1 | – | -0.735% (inactive) |
| CN1[C@@H](CC(=O)c2ccccc2)CCC[C@H]1C[C@H](O)c1ccccc1 | inactive | – |
| CCCCCCCCCCCCCCCC(=O)NCC(COP(=O)([O-])OCC[N+](C)(C)C)OCC (stereo unspecified) | 79.4 µM (active) | – |
